Drawing on PubChem BioAssay (NCI), this text covers growth for 13 compounds.

Each structure is given as a SMILES string. “And” between values parts separate entries of the source, which are not always exact repeats. Equal values may be shown once. Compounds without any hit were thinned out: in the full panel of roughly 83,000, 20% have a hit.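 Cell lines were cultured in 96-well plates, exposed to a single compound concentration, and assessed for percent growth 48 hours later.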 Unmarked numbers belong to inactive results. The source made the active and inactive calls. Rule for the calls: active = growth percent below 10; inactive = the rest.

Holding throughout (assay): NCI-60 one-dose screen, 48 h (100 = growth as untreated, 0 = no growth, -100 = all killed)
What all share (settings): 10 µM unless noted

Assay [1] relates to SR leukemia.
The subject of assay [2] is RPMI-8226 leukemia.
Assay [3] relates to OVCAR-8 ovarian.
Assay [4] deals with OVCAR-5 ovarian.
Assay [5] deals with OVCAR-4 ovarian.
For assay [6], the system named is SK-OV-3 ovarian.
For assay [7], the system named is IGROV1 ovarian.
For assay [8], the system named is OVCAR-3 ovarian.
For assay [9], the system named is HS 578T breast.
In assay [10] the test system is NCI/ADR-RES ovarian.

Turning to `C=C1CCC2C3(C)COC(c4ccc(NC(C)=O)cc4)OC3CCC2(C)C1C/C=C1/C(=O)OCC1O` (stereo not given), the growth in assay [1] is 25.2%; in assay [2] it was 6.14% (active); in [3] it was 44.7%; in [4], 74.9%; in assay [5], 23.7%; in assay [6], 79.6%. The growth in assay [7] is 84.4%; in assay [8], 76.2%; in [9], 54%; in assay [10], 36.1%.
As for `COc1ccc(-c2cc(-c3cc(OC)c(OC)c(OC)c3)c(C#N)c(=O)n2CCCCC(=O)O)cc1`, the growth in [1] is 72.6%; in [2], 84.3%; in assay [3], 92.4%; in assay [4] it was 105%; in assay [5], 91.5%; in [6], 125%. The growth is 104% in [7], 99.6% in [8], 87.7% in assay [9] and 102% in assay [10].
For `CC(=O)N1N=C(c2ccc(F)cc2)CC1c1sc(N(C)Cc2ccccc2)nc1Cl` (stereo not given), the growth in [1] was 94.6%; in assay [2], 75.2%; in assay [3], 105%; in assay [4], 109%; in [5], 88.7%; in [6], 101%. In addition, the growth in assay [7] is 96%; in assay [8] it was 101%; in assay [9], 109%; in assay [10], 92%.
Regarding `N#CC1=C(N)Oc2c(sc3c(Br)cccc23)C1c1ccccn1` (stereo not given), the growth in [1] was 12.7%; in assay [2] it was 30%; in assay [3] it was 53.8%; in assay [4], 72%; in assay [5], 88.6%; in [6], 27.2%. For the same compound, the growth is 43.1% in assay [7], 14.3% in [8], 45.5% in assay [9] and 14.6% in assay [10].
In the case of `Nc1nc(Cl)nc2c1ncn2C1OC(CO)C(O)C1O` (stereo not given), the growth was 56.8% in assay [1]; 104% and 96.1% in assay [2]; 22.9% and 29.3% in [3]; 90% and 105% in assay [4]; 94.4% and 87% in assay [5]; 41.3% and 68.1% in assay [6]. Besides, the growth in assay [7] is 78.9% and 75.1%; in assay [8] it was 86.9%; in assay [9], 108%; in assay [10], 29.6% and 40.2%.
With `CSc1nnc(-c2cc3c([nH]c4ccccc43)c(-c3cccc(O)c3)n2)n1-c1ccc(C)cc1`, the growth is 5.99% (active) in assay [1]; 19.3% in [2]; 34.8% in assay [3]; 72.6% in assay [4]; 54.1% in assay [5]; 42% in assay [6]. Also, the growth is 51% in assay [7], 1.33% (active) in [8], 37.3% in assay [9] and 43.1% in [10].
On to `COc1ccc(/C=C2/C(=O)N=C3N2NC(c2ccccc2)=CN3c2ccccc2)cc1`, for which the growth in assay [1] is 106%; in assay [2], 99.9%; in [3] it was 98.1%; in assay [4], 107%; in assay [5], 102%; in assay [6] it was 107%. Also, the growth is 95.9% in assay [7], 111% in [8], 95.4% in [9] and 96.9% in assay [10].
For the compound `Cc1nnc(NS(=O)(=O)c2ccc(N=Nc3ccc(N)nc3N)cc2)s1`, the growth in [1] was 94.2% and 94.5%; in [2] it was 105%; in [3] it was 107% and 116%; in assay [4] it was 98.7% and 99.3%; in assay [5] it was 110% and 105%; in assay [6], 111%. The growth in assay [7] is 123% and 108%; in assay [8] it was 124% and 105%; in assay [9], 121% and 105%; in [10], 102% and 106%.
Consider `CCOC(=O)C(=CCC(C)C)C(=O)OCC`, for which the growth was 119% in assay [1]; 99% in [2]; 109% in [3]; 95.8% in assay [4]; 95.2% in [5]; 98.5% in assay [6]. In addition, the growth in assay [7] was 104%; in assay [8] it was 99.5%; in assay [9], 98.6%; in [10], 93.8%.
Turning to `COc1ccc(Nc2nn3c(SCC(=O)c4ccc(C)cc4)nnc3s2)cc1`, the growth is 68.9% in assay [1]; 98% in assay [2]; 94.8% in [3]; 99.3% in [4]; 108% in assay [5]; 79.2% in assay [6]. Besides, the growth in assay [7] was 91.4%; in assay [8], 110%; in assay [9], 92.2%; in assay [10], 104%.
Turning to `NCCOCCOc1ccccc1`, the growth in assay [1] was 101%; in assay [2] it was 88.7%; in [3], 107%; in assay [4], 104%; in [5], 98%; in assay [6] it was 112%. The growth in assay [7] is 103%; in [8] it was 106%; in assay [9] it was 115%; in [10], 102%.
Regarding `CC(=O)OC[C@]12CCC(C)(C)C=C1[C@H]1CC[C@@H]3[C@@]4(C)CCCNC(C)(C)[C@@H]4CC[C@@]3(C)[C@]1(C)CC2`, the growth in [1] was 13.7%; in assay [2], -4.32% (active); in [3], 71.9%; in assay [4], 96.7%; in assay [5] it was 41.8%; in [6], 90.5%. The growth in assay [7] is 43.6%; in assay [8], 30.7%; in assay [9], 92.5%; in assay [10], 104%.
For `N#C/C(=C\c1ccccc1Cl)c1cc2ccccc2[nH]1`, the growth was 60% in assay [1]; 77.1% in assay [2]; 96.4% in assay [3]; 95.8% in assay [4]; 96.4% in assay [5]; 76.3% in assay [6]. Also, the growth was 84.7% in assay [7], 101% in assay [8], 92.9% in [9] and 95.5% in assay [10].
